Source: PubChem (Broad Institute)
aSyn 5UTR act: Activators via SNCA 5'UTR binding, MLPCN; alpha-synuclein 5'UTR reporter, activators screen; activity score, % (tested at 7.5 µM), hits read low; hit rate 7.1% among 300,000; in the data active means activity score below about -60%
Active calls of the source: *. A selection follows.

SMILES	aSyn 5UTR act
Fc1ccc(-n2nnc(-c3cccnc3Cl)n2)cc1	-86.4*
CCCCNC(=O)C1CCN(Cc2ccc(OCc3ccccc3)c(OC)c2)CC1	-114.7*
O=C(N/N=C/c1ccccc1F)NC1CCCCC1	-130.5*
O=C1CCCCCN1Cc1nnc(SCc2nc3ccccc3s2)n1-c1ccccn1	-108.7*
COc1ccc(CCNc2nnc(Sc3nnnn3-c3ccccc3)s2)cc1OC	119.6
N#CCSc1nc(-c2ccccc2)cs1	-75.4*
N/C(=N\OCc1ccccc1)c1nonc1N	-97.8*
O=C(N/N=C/c1cn(Cc2cccc(F)c2)c2ccccc12)c1cc(O)cc(O)c1	59.2
O=C(N/N=C/c1ccc(Br)o1)c1ccc2c(c1)OCCO2	-122.8*
CC(C)c1ccc(N=C2NN=C(c3cccs3)CS2)cc1	-145.3*
CCCc1ccc(-c2cc(C(=O)Nc3ccc([N+](=O)[O-])cn3)c3ccccc3n2)cc1	-90.3*
Cc1ccc(NC(=O)/C=C/c2ccc3c(c2)OCO3)nc1	-109.2*
O=C(NCCc1ccccc1)c1coc(=O)c(Br)c1	-77.0*
O=C(Nc1cccc(NC(=O)c2cccs2)c1)c1ccc([N+](=O)[O-])o1	-69.0*
CN(C)c1ccc(C(=O)OCC(=O)N2CCCCCC2)cc1	-64.8*
CC12CCC(C(=O)Nc3nc4ccccc4s3)(OC1=O)C2(C)C (stereo unspecified)	-112.8*
COc1ccc2c(c1)CCc1c-2nc2ccccc2c1N1CCOCC1	-86.8*
COc1ccc(S(=O)(=O)N2Cc3ccccc3CC2C(=O)Nc2nccs2)cc1OC (stereo unspecified)	-149.5*
CCc1ccc(-c2nc(CSCC(=O)NC3CC3)c(C)o2)cc1	70.6
O=C1c2ccccc2NC(c2ccccn2)N1c1ccc(Cl)cc1 (stereo unspecified)	-138.0*
Cc1csc(NC(=O)c2cccs2)n1	-112.1*
OCC1CCCN(C(=S)NCCc2ccccc2)C1 (stereo unspecified)	-106.5*
CC(C)(C)c1ccc(-c2noc(-c3ccc4c(c3)CCO4)n2)cc1	-156.8*
O=C(Nc1ccccc1)OCCOc1ccccc1	-143.4*
Cc1ccc(S(=O)c2snnc2C)cc1 (stereo unspecified)	-66.0*
SMILES	aSyn 5UTR act
O=C(Nc1ncccc1Cl)C1COc2ccccc2O1 (stereo unspecified)	-106.9*
CCC(C)(C)C1CCc2[nH]nc(C(=O)N/N=C(\C)c3ccco3)c2C1 (stereo unspecified)	-135.9*
CCOC(=O)c1sc(NC(=O)CSc2nc3c(cc2C#N)CCCCC3)c(C#N)c1C	-142.8*
O=C(Nc1ccccc1)c1nnsc1S(=O)c1ccc(Cl)cc1 (stereo unspecified)	-103.5*
COc1cccc(NC(=O)C(C)SCc2ccccc2)c1 (stereo unspecified)	-62.9*
CC1=NN(C(N)=S)C(=O)C1N=Nc1ccc(Br)cc1 (stereo unspecified)	-114.5*
Cc1ccc(Nc2nc(-c3ccc(O)c(O)c3)cs2)nc1	-216.3*
O=[N+]([O-])c1ccccc1N/N=C/c1ccc2c(c1)OCO2	-95.4*
CC(=O)Nc1ccc(S(=O)(=O)NC2=C(N3CCN(C)CC3)C(=O)c3ccccc3C2=O)cc1	70.6
Cc1nn(C)cc1CNC(=O)Nc1ccc(Cl)c(Cl)c1	-145.4*
Cc1ccc(C(=O)c2coc3c2C(=O)C(=O)c2ccccc2-3)cc1	-90.1*
O=C1NC(=O)/C(=C\c2ccc(Oc3cnccn3)cc2)S1	-190.6*
N/C(Cc1ccc(Cl)cc1Cl)=N\OC(=O)c1ccccc1F	-71.7*
Cc1ccnc(Nc2nc(-c3ccc(O)c(O)c3)cs2)c1	-148.3*
O=C(Nc1ccc(Cl)cc1)C(Cl)C(=O)c1ccccc1 (stereo unspecified)	-79.2*
Cc1ccc2nc(NC(=O)Cc3cccs3)sc2c1	-165.9*
O=c1sc(N2CCN(c3ccccc3F)CC2)nc2ccsc12	-192.0*
Cc1ccc(NC(=O)NC2=NN(c3ccccc3)C(=O)/C2=C2/CCCN2C)cc1	-62.7*
c1ccc(-c2nnc(CN3CCCCC3)o2)cc1	-73.7*
Nc1ccc(SC(F)(F)F)cc1	-70.0*
C/C(=C\C(=O)c1ccccc1)Nc1ccc2c(c1)OCO2	-115.0*
O=C(/C=C/c1cccc(Cl)c1)NCCc1ccccc1	-67.5*
Cn1ccnc1SCC(=O)Nc1ccc2c(c1)OCO2	-107.2*
CCOc1ccc(C(=O)Nc2ccc(Cl)cn2)cc1Cl	-182.0*
CC(C)Oc1ccc(C(=O)Nc2nnc(SCC(=O)N3CCOCC3)s2)cc1	97.7
SMILES	aSyn 5UTR act
COc1ccc2c(c1)oc(=O)c1cc(OC)ccc12	-181.9*
O=C(NC(=O)c1ccccc1)Nc1ccccc1	71.8
COc1cc(OC)cc(C(=O)Oc2ccc(/C=N/Nc3nc4ccccc4s3)cc2OC)c1	-512.9*
COc1cc(-c2nnc3n2N=C(c2ccccc2)CS3)cc(OC)c1OC	62.8
CCC(C)c1ccc(OCc2ccc(C(=O)O)o2)cc1 (stereo unspecified)	-86.0*
COc1cccc(NC(=O)/C=C/c2ccco2)c1	-157.9*
COc1cc(C(=O)Nc2ccc3c(c2)OCCO3)ccc1OC(C)C	-163.1*
CCOc1ccccc1NC(=O)/C=C/c1ccccc1[N+](=O)[O-]	-87.6*
c1cncc(-c2noc(C34CC5CC(CC(C5)C3)C4)n2)c1	-86.9*
c1coc(-c2nnc(NC3=NCCC3)o2)c1	-70.4*
CCCCC(=O)NC(c1ccc(N(CC)CC)cc1)c1ccc2cccnc2c1O (stereo unspecified)	67.9
Cc1ccc(/C=N\Nc2nc3ccc(Cl)cc3[nH]2)o1	-192.3*
Cc1c(C(=O)OCC(=O)N2C(C)CCCC2C)oc2ccccc12 (stereo unspecified)	-118.1*
COCCn1c(C)cc(C(=O)CSc2nnc(C)s2)c1C	99.6
Nc1cc(=O)[nH]c(SCCSc2ccccc2F)n1	67.4
CC1CCN(c2nc3ccc(C(=O)O)cc3s2)CC1	106.0
Cc1cc(NC(=O)c2cc(-c3ccc(O)cc3)on2)no1	-62.0*
O=C(Nc1ccc2oc(-c3ccc4ccccc4c3)nc2c1)c1ccc2c(c1)OCCO2	-113.0*
COc1cc(/C=N/NC(=O)CNc2n[nH]c(=O)[nH]c2=O)ccc1OCc1ccccc1	-75.1*
O=C(N/N=C/c1ccccc1)c1ccco1	-107.4*
C/C(=N/NC(=O)c1cc2ccccc2cc1O)C1C(=O)c2ccccc2C1=O	-93.9*
O=C(Nc1nc(-c2ccc(F)cc2)cs1)C1CCCO1 (stereo unspecified)	-97.5*
CCCS(=O)(=O)c1nc(S(=O)(=O)c2ccc(C)cc2)c(N2CCOCC2)s1	-61.8*
COC(=O)c1ccc(N=Cc2c(C(F)(F)F)[nH]n(C)c2=O)cc1	-64.8*
Cc1nc(NC(=O)c2ccc3c(c2)OCO3)ccc1Br	-140.3*
SMILES	aSyn 5UTR act
Cc1ccc(N=Nc2c(C)[nH]n(-c3ccccc3)c2=O)c(C)c1	-78.2*
CC(=O)c1ccc(NC(=O)C2CCN(S(=O)(=O)c3cccs3)CC2)cc1	-79.9*
O=C(/C=C/c1cccs1)Nc1nncs1	-161.8*
Cc1cccnc1NC(=O)COc1ccc2c(c1)CCC2	-94.1*
Cc1ccc(S(=O)(=O)N2CCCCC2CCNC(=O)C(=O)NCc2ccco2)cc1 (stereo unspecified)	-66.5*
O=C(CC(=O)c1ccccc1)Nc1ccccc1	-110.3*
CC1CCCN(C(=O)Nc2ccc(Br)cc2Cl)C1 (stereo unspecified)	-91.1*
Cc1cccc2c(=O)c(C(=O)NCc3cccs3)c[nH]c12	-110.4*
COc1cc(OC)cc(C(=O)/C=C2\Sc3ccccc3N2C)c1	-154.3*
CSc1cccc(NC(=S)Nc2ccc(F)cc2)c1	-196.4*
O=[N+]([O-])c1ccc(-c2cnc3ccccc3n2)cc1	-124.4*
CC(=O)Nc1ccccc1C(=O)C(=O)Nc1ccc(Cl)cc1	-105.8*
